PubChem BioAssay (NCI)
This is part of a sample that, as a whole, favours compounds with a hit. Of some 83,000 tested, about 20% had one in any assay.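 Cells were grown in 96-well plates and exposed to the test compound at a single concentration for 48 hours; results are reported as percent growth, with values below 10 considered active.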 The source made the active and inactive calls.

test system: SR leukemia; assay: NCI-60 one-dose screen, 48 h (100 = growth as untreated, 0 = no growth, -100 = all killed); conditions: 10 µM unless noted

Row | SMILES | growth
1 | OCC1C2C=CC(C2)C1CO (stereo not drawn) | 78.7% (inactive)
2 | Fc1ccc(Cc2ccc(F)cc2)cc1 | 116% (inactive)
3 | O=c1ccc2cc3ccccc3cc2[nH]1 | 82.1% (inactive)
4 | COc1ccc(-c2nn(-c3ccccc3)cc2/C=C/C(=O)OCc2cn(-c3ccc(F)c(Cl)c3)nn2)cc1 | 88.3% (inactive)
5 | COc1ccccc1N1CCN(CCn2c(=O)c3c(c4ccccc4n3C)n(C)c2=O)CC1 | 78% (inactive)
6 | CCCCCCCCCCNC(=O)CCl | 51.4% (inactive)
7 | N=S(=O)(NC(=O)c1ccc(Cl)cc1Cl)c1ccc(Br)s1 (stereo not drawn) | 75% (inactive)
8 | CCOC(=O)/C=C/C(=O)[C@H](CC(C)C)NC(=O)[C@H](Cc1ccccc1)NC(=O)OCc1ccccc1 | -8.81% (active)
9 | COC1/C=C\OC2(C)Oc3c(C)c(O)c4c(O)c(c(CN(C)CCO)c(O)c4c3C2=O)NC(=O)/C(C)=C\C=C/C(C)C(O)C(C)C(O)C(C)C(OC(C)=O)C1C (stereo not drawn) | 91.2% (inactive)
10 | COc1nc2c(cc1S(=O)(=O)c1ccccc1)CCc1c-2cnn1Cc1ccccc1 | 26.2% (inactive)
11 | O=S(=O)(NCCCNc1cc(-c2cn(-c3ccccc3)nc2-c2ccccc2)ccn1)c1ccc(C(F)(F)F)cc1 | 39.3% (inactive)
12 | N#CC1=C(N)Oc2c(ccc3ccccc23)C1c1cccs1 (stereo not drawn) | -11.2% (active)
13 | CCN(CC)CCCNc1cc(OC)cc2nc3cc(Cl)ccc3nc12 | -34.6% (active)
14 | O=C(CN1CCN(c2cc3c(cc2F)c(=O)c(C(=O)O)cn3C2CC2)CC1)Nc1nc(-c2ccc(Cl)cc2)cs1 | 29.3% (inactive)
15 | O=C1CC(c2nc3ccccc3[nH]2)CN1C1CCCCC1 (stereo not drawn) | 97.4% (inactive)
16 | COc1cc(OC)c(/C=C/c2cc[n+](C)c3ccccc23)c(OC)c1 | -16.8% (active)
17 | CCN(CC)c1ccc(CNc2cc(C)nc3ccc(OC)cc23)cc1 | -22.2% (active)
18 | CCCCCN(CCCCC)CCC[C@@H](C)[C@H]1CC[C@H]2[C@@H]3[C@H](OCCCN)C[C@@H]4C[C@H](OCCCN)CC[C@]4(C)[C@H]3C[C@H](OCCCN)[C@]12C | 19.2% (inactive)
19 | COc1cc(OC)c(/C=C/S(=O)(=O)Cc2ccc(OC)c(N)n2)c(OC)c1 | 0.349% (active)

Row | SMILES | growth
20 | CC(=O)C1=C(O)C=C2Oc3c(C(=O)/C=C/c4cc(C(F)(F)F)cc(C(F)(F)F)c4)c(O)c(C)c(O)c3[C@]2(C)C1=O | -29.3% (active)
21 | Cc1cc(Nc2nc(N3CCOCC3)nc3ccccc23)n[nH]1 | 10.8% (inactive)
22 | COc1cc(OC)c(/C=C/C(=O)c2c(OC)cc(OC)cc2OC)c(OC)c1 | -11.9% (active)
23 | c1ccc(CSc2ncnc3nc[nH]c23)nc1 | 103% (inactive)
24 | C=C(CN1CCN(c2cccc(C(F)(F)F)n2)CC1)c1ccc(C(=O)Nc2ccccc2N)cc1 | -20.9% (active)
25 | CN1CCOCCOCCOc2ccccc2NC(=O)c2nc(cnc2N)-c2ccc(cc2)S1(=O)=O | -16.3% (active)
26 | COc1cc(/C=N/N(C)C)ccc1O | 93% (inactive)
27 | O=C(/C=C/c1ccc(B(O)O)cc1)/C=C/c1ccc(B(O)O)cc1 | 8.8% (active)
28 | CCC(=O)OCc1cccc(OC)c1 | 116% (inactive)
29 | COc1cnc2c(c1)C(=O)c1c-2n(CCCBr)c(=O)c2cc([N+](=O)[O-])ccc12 | 7.47% (active)
30 | C/C(=C(/c1ccc(O)cc1)c1ccc(OCCN2CCCC2)cc1)c1ccccc1 | -11.3% (active)
31 | CCCCCCCCCc1cc(CN2CCCCC2)c(O)c(CN2CCCCC2)c1 | 7.18% (active)
32 | CCCCN(CC)CCCCCCCCCCN1CCCc2cc(OC)ccc21 | -31.7% (active)
33 | COc1cc(NC(N)=NCC(C)(C)COc2ccc(C(F)(F)F)cc2)cnc1C#N | 49.8% (inactive)
34 | COc1ccc2nc(NC(=O)c3cccnc3Nc3cc(OC)c(OC)c(OC)c3)sc2c1 | -12.6% (active)
35 | CCN(CC)CCC(=O)c1ccc(OC)c2ccccc12 | -6.8% (active)
36 | COc1ccc(/C=C2\N=C3Sc4cc(Cl)ccc4C(=O)N3C2=O)cc1 | 88.4% (inactive)
37 | Nc1c(C(=O)Nc2ccccc2)sc2nc3c(cc12)CN(CCc1ccccc1)CC3 | 90% (inactive)
38 | CC(C)Oc1nc2c(c(=O)n(C)c(=O)n2C)n1C | 104% (inactive)
